Records with an inconclusive call do not appear.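 How the source made its calls, unless noted: active means GFP response below 50% of the DMSO control; inconclusive means fewer than 70 events counted for a yeast strain; inactive means the rest.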
Assay: modulators of LAP4-GFP expression in yeast, primary screen, S. cerevisiae, multiplex flow cytometry (AID 1873;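 active means GFP signal, as percent of the solvent control, above the screen mean plus 3 SD, about 149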)
Conditions: 3 h, at 10 µM, stronger effect = higher value

GFP response vs DMSO, inactive:
COc1cc2c(cc1OC)-c1cc(NC3CCCCCC3)nc(=O)n1CC2 94.7%
O=C(O)c1ccccc1OCCOc1ccccc1 129%
COC(=O)C1=NN(C(=O)c2cccc(Br)c2)C(O)(c2ccc(Cl)cc2)C1 (configuration not stated) 114%

Assay: modulators of AGP1-GFP expression in yeast TOR pathway, primary screen, cell-based, multiplex flow cytometry, S. cerevisiae (AID 1887;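 active means GFP signal above the screen-wide mean plus 3 SD, that is over about 124.5% of the solvent control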;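 further: AGP1-GFP fusion strain of S. cerevisiae within a five-strain barcoded multiplex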)
Conditions: 3 h, at 10 µM, stronger effect = higher value

GFP response, % of DMSO, inactive:
COc1cc2c(cc1OC)-c1cc(NC3CCCCCC3)nc(=O)n1CC2 95.9%
O=C(O)c1ccccc1OCCOc1ccccc1 77.1%
COC(=O)C1=NN(C(=O)c2cccc(Br)c2)C(O)(c2ccc(Cl)cc2)C1 (configuration not stated) 89.9%

Assay: RPL19A-GFP modulators, yeast TOR pathway, confirmation, cell-based, S. cerevisiae, flow cytometry, cherry picks, mother/daughter gates (AID 2270)
Conditions: S. cerevisiae RPL19A-GFP strain, 3 h, at 10 µM, stronger effect = lower value, 100 = same GFP as DMSO wells

GFP response vs DMSO, inactive:
O=C1c2ccccc2-c2onc3ccc(Oc4ccccc4)c1c23 86.5%
CCOc1nnc(C)c2c(C)n(-c3cccc(OC)c3)nc12 104%
O=C(C#Cc1ccccc1)c1cccc([N+](=O)[O-])c1 92.5%
COC(=O)c1ccc2nc(Nc3nc4c(F)cc(F)cc4s3)sc2c1 98.2%
O=C(C#Cc1cccc([N+](=O)[O-])c1)c1ccccc1 94.1%
COC(=O)n1c(=S)oc2cc(Cl)ccc21 106%
O=C(/C=C/c1ccc(Cl)c([N+](=O)[O-])c1)c1cccnc1 91.5%
COCCN1C(=O)/C(=C/c2ccc(N3CCCC3)cc2C)SC1=S 99.6%
N=c1c(C(=O)NCc2ccco2)cc2c(=O)n3ccccc3nc2n1CCc1ccccc1 96.8%
COc1cccc2sc(Nc3nc(-c4ccccn4)cs3)nc12 107%
Oc1ccc2ccccc2c1/C=N/Nc1nnc(-c2ncc[nH]2)c2ccccc12 108%

From PubChem BioAssay
